Compound activity (PubChem BioAssay)
HCMV inh = blocks human cytomegalovirus replication; activity change, negative = inhibition, % at 57.5 µM; 410,000 tested, 4.5% active; HFF cells, HCMV-luciferase reporter, 72 h; active compounds read low; in the data active = activity change below about -60%; inconclusive = no clear call, values can overlap the other calls; inactive = above about -39%
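Screen run at 2 compound doses on HFFs infected with reporter HCMV, MOI 1 PFU/cell. Luciferase activity from cell lysates at 72 h post infection gave inhibition relative to buffer-only and Salinomycin wells.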
LASV entry inh = inhibitors of Lassa virus binding or cell entry; Lassa virus pseudotype entry inhibition, cell reporter; Potency, µM (top dose mostly 37.9 µM), for inactives: at the top dose activity change, negative = inhibition, hits mostly inhibitors; 300,000 tested, 1.2% active; AID 540256; calls by dose curve; tested in HEK293 cells; also: potency is read from the fitted curve at half-maximal effect; nearly all actives have a fitted effect of over 50% in size
Marburg entry inh = inhibitors of Marburg virus binding or cell entry | Marburg virus pseudotyped entry inhibition, cell reporter | Potency, µM (top dose mostly 37.8 µM), for the others: at the highest dose activity change, negative = inhibition, usual class: inhibitors | 300,000 tested, 1.8% active; calls by dose curve; tested in HEK293 cells; also: potency is read from the fitted curve at half-maximal effect
FMDV inh = blocks foot and mouth disease virus. FMDV antiviral cell-based qHTS. Potency, µM (highest dose often 57.9 µM), for the others: top-dose activity change, negative = inhibition, usual class: inhibitors. 410,000 tested, 1.2% active. AID 1159524; calls by dose curve; tested in HEK293T cells; also: read-out not given here; potency is read from the fitted curve at half-maximal effect; nearly all actives have a fitted effect of over 45% in size
HCV inhibitor = blocks hepatitis C virus | Potency, µM (top dose mostly 41.8 µM), without a hit: at the highest dose activity change, negative = inhibition, hits mostly inhibitors | Huh7.5.1 HCVcc-Cre infection, luciferase reporter, 44 h | 340,000 tested, 3.4% active; active = well fitted inhibition curve with a large enough effect; inconclusive = small, poorly fitted or top-dose-only effect, or another doubt; inactive = no such curve, though single readings can be large or run the other way; also: potency is read from the fitted curve at half-maximal effect
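A cell-based infection assay in which seeded cells (1,000 per well) receive test compound after 4 h, are inoculated with HCVcc-Cre at approximately 0.5 moi, and are incubated 44 h before luminescence detection.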
Starred values were filed as active, the others as inactive; ? = inconclusive; · = no result shown; ! = not active in a repeat; [ ] = dose if it differs, or a comment. The list is not random: actives were taken first. Their share in the collection is about 7.9%. % is scaled to controls: 0 for no effect and ±100 for the full control effect.

SMILES	HCMV inh	LASV entry inh	Marburg entry inh	FMDV inh	HCV inhibitor
Cc1cccc(C)c1N(CC(=O)NCc1ccco1)C(=O)CNS(=O)(=O)c1ccc(F)cc1	12	-29%	8.9µM*	25%	14%
Cc1ccccc1N(CC(=O)NCc1ccco1)C(=O)CNS(=O)(=O)c1ccc(F)cc1	-33	·	-21%[46.1 µM]	25%	-4%
O=c1c2ccccc2nc(-c2ccc(Cl)c(Cl)c2)n1O	-63*	?	13%[46.1 µM]	-23%	-4%
C=C1CN2C(=NC(c3ccccc3)C(C(=O)OC)=C2C)O1 (stereo not given)	·	·	0%[14.2 µM]	·	·
Cn1c(CN2CCOCC2)nc2cc(NC(=O)c3ccccc3Cl)ccc21	-22	29%	6%	·	2%
CCc1ccc(S(=O)(=O)Nc2cccc(-c3ccc(N4CCCCC4)nn3)c2)s1	5	?	·	37%	·
COCCn1c(=O)c(-c2ccc(OC)cc2)nc2cnc(N3CCOCC3)nc21	·	·	·	-1%	·
Nc1ccc(C(=O)C(=O)c2ccc(N)cc2)cc1	-8	·	·	8%	5%
COc1ccc(NC(=O)c2c(NCc3sccc3C)sc3c2CCCCC3)c(OC)c1	-7	-27%[46.1 µM]	·	44%	·
COc1cc2c(cc1OC)CN(Cc1cc(=O)n3c(-c4ccccc4)csc3n1)CC2	-73*	?	?	-15%	-30%
O=S(=O)(Nc1cccc(-c2ccc(N3CCCCCC3)nn2)c1)c1ccccc1Cl	-76*	·	·	7%	11µM*
O[C@H]1C[C@H](c2ccccc2)N(CC2CCCCC2)C[C@@H]1n1cc(-c2ccc(F)cc2)nn1	-101*	·	·	?	·
CC(Oc1ccc(F)cc1)C(=O)N1CCC(c2nc3ccccc3s2)CC1 (stereo not given)	-30	13%[46.1 µM]	-1%[46.1 µM]	?	·
CCOc1ccccc1C(=O)N[C@H](C(=O)OCc1cc(=O)oc2cc(C)ccc12)C(C)C	-23	-10%	?	10%	10µM*
O=C(NC1CC1)c1ccc(Cn2c(SCc3cccc(F)c3)nc3cccnc32)cc1	-31	-7%[46.1 µM]	·	-18%	·
CCOC(=O)c1cc(CC)sc1NC(=O)c1ccc2c(c1)OCCO2	12	3%	?	-16%	?
CCCCC(O)(CCCC)C(=O)NN(C(=O)OCC)c1ccccc1	-3	-3%	2%	-19%	8%
Cc1ccc(NC2=CC(=O)C(=O)c3ccccc32)cc1	-104*	?	?	-39%	10µM*
COc1cccc(-n2c(-c3ccc(Cl)cc3)cc3c2CC(C)(C)CC3=O)c1	-2	7%[46.1 µM]	-2%[46.1 µM]	-7%	·
CN(C)Cc1ccccc1Sc1ccccc1Br	30	15%	0%	-10%	-4%
COc1ccc(S(=O)(=O)N2CCN(C(=S)NCCc3ccccc3)CC2)cc1	-1	-13%	?	14%	·
CCCCNC(=O)CSc1nc2ccccc2c(=O)n1Cc1ccc2c(c1)OCO2	-11	?	-24%	10%	?
Cn1cc(CN2CCCC(C(=O)c3ccc(-c4ccccc4)c(F)c3)C2)cn1 (stereo not given)	-13	-21%	?	-25%	?
CC1c2ccccc2N(S(=O)(=O)c2ccccc2)C1C (stereo not given)	-23	?	3.5µM*	-16%	?
CC(C)CN(CC(C)C)S(=O)(=O)c1ccc(C(=O)Nc2sc3c(c2C(N)=O)CCN(C(C)C)C3)cc1	-82*	?	·	0%	·
SMILES	HCMV inh	LASV entry inh	Marburg entry inh	FMDV inh	HCV inhibitor
O=C(Nc1ccccc1-c1nnc(SCc2ccc(Cl)cc2)o1)c1ccccc1	-4	-4%	?	-3%	18%
O=C(CSc1nc(=O)n(Cc2cccnc2)c2c1CCC2)Nc1cccc(Cl)c1	14	?	·	0%	·
CCCCCCN1C[C@@H](n2cc(COC(=O)c3ccccc3)nn2)[C@H](O)C[C@@H]1c1ccccc1	-103*	·	·	-22%	·
CC(=O)N1CCCc2ccc(NC(=O)c3ccc(C(F)(F)F)cc3)cc21	-71*	26%[46.1 µM]	·	?	·
CN(C)CC(O)COC(c1ccc(Cl)cc1)c1ccc(Cl)cc1 (stereo not given)	?	?	?	-11%	3.2µM*
CCOc1ccccc1NC(=O)c1nc(S(=O)(=O)Cc2ccccc2)ncc1Cl	-109*	·	·	32µM*	?
COc1ccc(/C=C/c2noc(-c3ccccc3O)n2)cc1	-22	11µM*	?	0%	-4%
COc1ccc2sc(N(CCCN(C)C)C(=O)c3nc4ccccc4s3)nc2c1	40	28%	10%[46.1 µM]	0%	4%
CCc1ccc(/C=C(/C#N)c2nc(-c3ccc(C)cc3)cs2)cc1	-18	6%[46.1 µM]	2%[46.1 µM]	-20%	·
CCC1(C2CCN(C(=O)c3cc(F)ccc3F)CC2)NC(=O)N(CCc2scnc2C)C1=O (stereo not given)	·	·	·	-3%	·
O=S1(=O)c2ccccc2N(Cc2ccc(Cl)cc2F)c2ccccc21	-3	8%[46.1 µM]	·	?	·
Cc1ccccc1C(=O)N1CCN(c2ccc(NC(=O)c3ccco3)cc2Cl)CC1	10	10µM*	?	?	11µM*
Cn1cnc(S(=O)(=O)N2CCC(C(=O)N3CCN(c4cccc(C(F)(F)F)c4)CC3)CC2)c1	-32	-3%[46.1 µM]	·	-4%	·
N#C/C(C(N)=O)=c1/ccc2c(c1)N1C3=C(CCCC3)CC3CCCCC31N=2 (stereo not given)	-68*	-18%	1%	?	1%
CCN(CC)S(=O)(=O)c1ccc(NC(=O)c2ccc(Cl)nc2)cc1	-62*	8%	0%[46.1 µM]	-27%	-22%
CC(C)c1cc(Br)ccc1OCCN1C(=O)NC(C)(C)C1=O	-61*	·	·	-12%	-1%
CC(=O)c1ccc(-c2cccc([C@H]3[C@@H]4C=CC[C@@H](C)[C@@H]4C(=O)N3Cc3ccccc3)c2)cc1	-7	·	·	-3%	11µM*
CCc1cc([N+](=O)[O-])cc(CC)c1N	-20	10%	5%[46.1 µM]	-23%	11µM*
NC(=O)c1cc(-c2ccccc2)sc1NC(=O)CN1CCCCC1	-15	?	6.3µM*	8%	13µM*
O=C(C1CCCCC1)N1C[C@H](n2cc(-c3ccc(F)cc3)nn2)[C@@H](O)C[C@@H]1c1ccccc1	-34	·	·	-6%	·
O=C(NCCCN1CCOCC1)c1ccc(CSc2ccc(Cl)cc2)cc1	-70*	-27%	?	-14%	?
O=C(Nc1ccc2[nH]ccc2c1)c1ccccc1	101	2.8µM*	6.3µM*	-48%	18%
CCOC(=O)C(Cc1ccc(OC)c([N+](=O)[O-])c1)NC(=O)CCC(=O)Nc1ccc(OC)cc1 (stereo not given)	-105*	-9%[46.1 µM]	11%[46.1 µM]	14%	2%
Cc1ccc(S(=O)(=O)N2CCOC2CNC(=O)C(=O)NCCc2c[nH]c3ccccc23)cc1 (stereo not given)	-80*	·	·	?	?
N#C/C(=C\N1CCN(Cc2ccc3c(c2)OCO3)CC1)c1nc2ccccc2s1	-18	-5%	-11%	-28%	14µM*
CCC1CN(C(=O)Nc2cc(OC)cc(OC)c2)c2ccccc2S1 (stereo not given)	-1	11%[46.1 µM]	·	-13%	·
CC(=CC[Si](C)(C)C)CCC=O	·	?	-25%[14.2 µM]	·	·
COc1ccc([C@@H]2[C@@H]3C(=O)N(C(C)(C)C)C(=O)[C@@H]3[C@]3(C)C(=O)N(c4cccc(Cl)c4)C(=O)N23)cc1	-71*	·	·	2%	5%
O=[N+]([O-])c1cccc(-c2ccc(/C=N/Nc3nc(N4CCCCC4)nc(N4CCCCC4)n3)o2)c1	-6	?	?	-18%	11µM*
